Screening results deposited in PubChem BioAssay by National Center for Advancing Translational Sciences (NCATS).
FLuc inh: qHTS Assay for Inhibitors of Firefly Luciferase; Luciferin 4-monooxygenase (Photinus pyralis), P08659; purified firefly luciferase, luminescence, 8 min; Potency, µM (doses to about 57.1 µM), for the others: at the top dose activity change, negative = inhibition, actives largely listed as inhibitors; 72,000 compounds, 2.2% hits; AID 411, 2009; note: potency is the fitted concentration of half-maximal effect; % is set by controls: 0 for no effect and ±100 for the full control effect; nearly all actives have a fitted effect of over 40% in size
Target sequence (P08659 whole entry, looked up): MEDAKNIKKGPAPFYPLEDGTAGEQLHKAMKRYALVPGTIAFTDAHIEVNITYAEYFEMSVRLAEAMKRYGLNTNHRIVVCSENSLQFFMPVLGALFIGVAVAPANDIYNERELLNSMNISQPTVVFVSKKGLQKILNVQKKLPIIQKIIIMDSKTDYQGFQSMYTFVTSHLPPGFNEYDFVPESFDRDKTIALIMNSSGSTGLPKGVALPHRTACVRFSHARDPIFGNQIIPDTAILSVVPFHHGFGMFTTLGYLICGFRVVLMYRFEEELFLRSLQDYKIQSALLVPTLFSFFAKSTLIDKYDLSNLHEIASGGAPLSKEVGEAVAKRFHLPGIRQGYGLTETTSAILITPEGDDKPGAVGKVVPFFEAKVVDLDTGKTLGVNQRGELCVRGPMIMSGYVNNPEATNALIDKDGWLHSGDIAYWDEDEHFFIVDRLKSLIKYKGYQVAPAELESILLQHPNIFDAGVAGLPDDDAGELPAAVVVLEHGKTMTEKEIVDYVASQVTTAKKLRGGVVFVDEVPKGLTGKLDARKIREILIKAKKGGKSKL
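Luminescence read-out after 8 min at room temperature; enzyme reaction used luciferin plus 10 uM ATP (linear range) in imidazole buffer pH 7.2 with KCl, MgCl2, Tween 20 and BSA. Each sample was run as a titration.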
UbGFP stabilizer: Ubiquitin-GFP Assay | Ubiquitin-GFP reporter cells, proteasome inhibition, GFP fluorescence; response scale: untreated = 0%, 10 µM MG-132 = 100% | 67,000 tested, under 10 active | Potency, µM (doses to about 45.9 µM), for inactives: top-dose activation (GFP accumulation), most hits filed as activators; active = well fitted activation curve with a large enough effect, not every such curve was filed as active; inconclusive = small, poorly fitted or top-dose-only effect, or another doubt; inactive = no such curve, though single readings can be large or run the other way; note: potency is the fitted concentration of half-maximal effect
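Proteasome block read as GFP accumulation: ubiquitin(G76V)-GFP U2OS cells exposed to compound (2.9 nM–46 uM) for 4 hr at 37 C. Normalization used untreated cells as 0% and 10 uM MG-132 as 100%; concentration-response curves fitted.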
GFP derepression: qHTS Assay for Epigenetic Modulators; mouse C127i GFP locus derepression, cytometry, 30 h; Potency, µM (top dose mostly 46.1 µM), for inactives: at the highest dose GFP derepression (activation); 68,000 compounds, 0.09% hits; note: % of control where 0% means no effect
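Locus derepression in mouse mammary C127i cells whose integrated CMV-GFP reporter is normally silent; GFP expression after 30 h compound treatment was quantified by counting fluorescent cells.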
HBB splice mod: qHTS Assay for Modulators of Hemoglobin Beta Chain Splicing. HBB splicing reporter cell assay, activation; EGFP reporter with mutant IVS2-654 intron; response scale: normalised to 500 nM splice-correcting PNA. Potency, µM (top dose mostly 46.1 µM), for inactives: at the top dose activation, usual class: activators. 65,000 compounds, 0.06% hits. AID 925, 2007; note: potency is the fitted concentration of half-maximal effect; 0% is about no effect
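Compounds were applied for 2 days to HeLa EGFP-654 cells, 500/well in Optimem with 2% FCS. The reporter's EGFP is disrupted by mis-splicing of beta-globin intron IVS2-654. Readout: summed well GFP fluorescence from 488 nm laser scanning; reference was 500 nM antisense […] 654 PNA.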
Bst PK mod: Pyruvate Kinase; purified pyruvate kinase, luminescence ATP production; ribose 5-phosphate activator present at AC10; Potency, µM; 51,000 compounds, 1.2% hits; in the data active = potency below about 11 µM; inconclusive = mostly about 12 µM to 25 µM;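 the screen sought inhibitors and activators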;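 note: potency is the fitted concentration of half-maximal effect; scaled between full activation by ribose 5 phosphate and full inhibition by luteolin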
The depositor's hits bear a star; i = inactive; ? = inconclusive; nt = no result shown; ! = not confirmed by another sample; [ ] = remark or other dose. Hits are enriched below; roughly 2.6% of the tested compounds scored in any of these assays. Unless noted, calls come from the whole dose curve; as a rule, active = well fitted curve in the direction sought with a large enough effect; inconclusive = small, poorly fitted or top-dose-only effect, or another doubt; inactive = no such curve, though single readings can be large; an effect the other way counts as inactive or inconclusive.

SMILES	FLuc inh	UbGFP stabilizer	GFP derepression	HBB splice mod	Bst PK mod
Cc1ccc(NC(=O)c2c(O)c3ccccc3n(C)c2=O)nc1	-1%	0%	-1%	nt	>57
O=C1N=C(N2CCOCC2)S/C1=C1\C(=O)N(Cc2ccccc2)c2ccc(Br)cc21	-5%	0%	-2%	0%[57.5 µM]	>57
CCCOc1ccc(-c2nc(C#N)c(N3CCN(CC)CC3)o2)cc1	-2%	0%	0%	4%[0.369 µM]	5.8*
Cn1cc(C(=O)c2ccccc2)cc1-c1nc2ccccc2n1C	-1%	0%	4%	0%	>57
CCCCc1c2ccccc2nc2[nH]c3ccccc3c12	nt	nt	nt	1%	nt
O=c1n(-c2ccccc2)c(=O)n2n1CC[C@H]1/C(=N\OCc3ccccc3)[C@H]3O[C@@H]3[C@@H](O)[C@@H]12	0%[11.4 µM]	nt	nt	3%[9.22 µM]	nt
CS(=O)(=O)Nc1cccc(-c2ccc3ncnc(N4CCNCC4)c3c2)c1	-1%[2.29 µM]	-2%	-3%[9.22 µM]	0%	nt
CN(C)c1ccc(NC(=O)CCCc2ccccc2)cc1	25µM*	1%	-3%	0%	nt
Cc1c(C(=O)O)cnc2cc(-c3ccc(Cl)cc3)nn12	13µM*	-11%	nt	-1%	nt
O=C(O)c1cc(C(=O)O)nc(C(=O)O)c1	-4%[11.4 µM]	-8%[9.17 µM]	-3%[9.22 µM]	1%[9.22 µM]	nt
CS(=O)(=O)N1CCCC(C(=O)NCc2ccccc2Cl)C1 (centres undefined)	0%	-7%	-3%	-1%	>57
C[C@@]12CC[C@@H]3[C@H](CCC4=CC(=O)CC[C@]43C)[C@@H]1CC[C@@H]2C(=O)COS(=O)(=O)c1ccc(Br)cc1	3%[11.4 µM]	3%[9.17 µM]	2%[9.22 µM]	5%[9.22 µM]	nt
CO[C@@H]1COC(=O)[C@@H](C)COC(=O)[C@@H](C)NC(=O)C/C=C\[C@@H]1C	1%[11.4 µM]	nt	nt	1%[9.22 µM]	nt
CCOc1ncccc1C(=O)OCC(=O)c1cc(C)n(Cc2ccco2)c1C	13µM*	0%	0%	0%[57.5 µM]	?
CC(C)(C)c1ccc(-c2cc(N)n[nH]2)cc1	13µM*	-7%	nt	0%	nt
Oc1ccc(-c2nc(-c3ccc(F)cc3)c(-c3ccncc3)[nH]2)cc1	1.3µM*!	-1%	-2%	0%	nt
COc1cccc(CNc2ccc(Br)cn2)c1O	5µM*	nt	-4%[20.6 µM]	nt	i
COC(=O)c1ccc(C(NC(=O)OCc2ccccc2)/C(C)=C/[C@@H](C)C(=O)NCCc2c[nH]c3ccc(OC)cc23)cc1 (some centres undefined)	nt	nt	nt	0%	nt
CC(C)(C)NC[C@H](O)COc1cccc2c1C[C@@H](O)[C@@H](O)C2	0%[25.5 µM]	-4%[20.5 µM]	2%[20.6 µM]	1%[20.6 µM]	nt
C=CCNC(=O)c1ccc(Cl)cc1Cl	0%	15%	3%	0%	7.3*
O=C(CN1CCN(S(=O)(=O)c2cc(Cl)ccc2Cl)CC1)Nc1ccc2c(c1)OCCO2	-4%	-7%	4%	-1%	4.7*
Nn1c(-c2cccs2)nc2sc3c(c2c1=O)CCCC3	16µM*	3%	2%	-1%	?
Cc1cccc2nc(=S)n(C(=O)c3ccco3)n12	2µM*	1%	3%	2%[57.5 µM]	?
CN1C=CC(=C2C(=O)c3ccccc3C2=O)C=C1	7.9µM*	-16%	-2%	0%	nt
COc1cc(SC)ccc1C(=O)Nc1ccon1	25µM*	2%	0%	-1%	?
SMILES	FLuc inh	UbGFP stabilizer	GFP derepression	HBB splice mod	Bst PK mod
O=[N+]([O-])c1ccc2c(N=Nc3ccc4ccccc4c3O)c(O)cc(S(=O)(=O)O)c2c1	-16%[11.4 µM]	-3%[9.17 µM]	-2%[9.22 µM]	-1%[9.22 µM]	nt
CN1CCN(c2nc(-c3ccccc3C(F)(F)F)nc3ccccc23)CC1	-2%[2.29 µM]	-2%	-3%[9.22 µM]	0%	nt
CC(=O)c1ccc(-c2nc3ccccc3n2C)o1	1%	6%	2%	-1%	>57
COc1ccc(-c2nc3c(Br)c(N)c(Br)cc3o2)cc1	2.5µM*	nt	0%[20.6 µM]	nt	?
O=C(c1cc(-c2ccc(Cl)cc2Cl)on1)N1CCOCC1	7.9µM*	1%	0%	-2%	6.3*
c1ccc(Nc2ncnc3c2oc2ccccc23)cc1	-10%	2%	0%	-1%	5.4*
Cc1ccccc1C(=O)Nc1ccc(Br)cn1	13µM*	9%[9.17 µM]	3%	2%[0.0738 µM]	nt
O=C(O)c1ccc(N[C@H](c2ccccc2)c2ccc3cccnc3c2O)cc1	2%[11.4 µM]	-5%[9.17 µM]	0%[9.22 µM]	0%[9.22 µM]	nt
COc1ccc(-c2cn3c4c(sc3n2)CCCC4)cc1	0.63µM*	3%	-2%	1%	0.54*
CCOC(=O)c1cc(-c2ccncc2)nc2c1c(C)nn2-c1ccccn1	4%	-5%	-1%	0%[57.5 µM]	nt
CCN1/C(=C/C(=O)c2ccco2)Sc2ccccc21	25µM*	-2%	2%	-1%	i
O=C(CCCN=C1NS(=O)(=O)c2ccccc21)OCC(=O)N1CCc2ccccc21	32µM*	1%	0%	0%	>57
COC(=O)[C@H](N)Cc1ccc(Cl)cc1	6%	2%	-2%	1%	nt
O=c1/c(=C\c2cccnc2)sc2nc3ccccc3n12	-10%	0%	3%	-1%	nt
COc1ccc2cnn(CCOc3ccccc3)c(=O)c2c1OC	16µM*	1%	-2%	1%[57.5 µM]	nt
CCCCOC(=O)Nc1ccc(N2CCCCC2)cc1	13µM*	-9%	2%	-6%	nt
Cc1ccc(S(=O)(=O)O[C@@H]2[C@H]([C@@H]3COC(C)(C)O3)O[C@H]3OC(C)(C)O[C@@H]32)cc1	3%[11.4 µM]	-11%[9.17 µM]	3%[9.22 µM]	2%[9.22 µM]	nt
CCCCCCCCCCCCCCC1CO1 (centres undefined)	nt	nt	nt	0%	nt
COc1ccc(O[C@H]2C=C[C@@H](c3ccccc3)O[C@H]2COC(=O)CC/C(C)=N\O[C@@H](C)c2cc(-c3c(C)cc(C)cc3C)no2)cc1	-1%[11.4 µM]	nt	nt	-1%[9.22 µM]	nt
COc1ccccc1-c1cncnc1N1CCN(C)CC1	-6%[2.29 µM]	-6%	-3%[9.22 µM]	0%	nt
CC(C)CO/N=C1/C[C@@H](O)[C@@H](O)[C@@H]2[C@@H]3C(=O)N(c4cccc(Oc5ccccc5)c4)C(=O)[C@H]3CC[C@H]12	2%[11.4 µM]	nt	nt	1%[9.22 µM]	nt
COc1cc(-c2nnc3sc(-c4cccs4)nn23)cc(OC)c1OC	1%	-7%	-2%	1%[1.84 µM]	2.8*
C=C(C)C(O)/C=C/C=C/c1ccccc1 (centres undefined)	nt	nt	nt	-1%[9.22 µM]	nt
O=C1C=CC(=O)C2=C1C1c3ccccc3C2c2ccccc21	nt	nt	nt	0%	nt
Cc1ccc(-c2nnc(Nc3ccccc3)o2)cc1	0.63µM*	0%	-1%	-2%	0.46*
SMILES	FLuc inh	UbGFP stabilizer	GFP derepression	HBB splice mod	Bst PK mod
O=C(O)C(NS(=O)(=O)c1cccc2cccnc12)c1ccccc1 (centres undefined)	1%	11%	nt	0%	nt
CCCOC(=O)CN1C(=O)c2ccccc2C1=O	-1%	1%	0%	nt	>57
COc1ccc2c(c1OC)C(=O)N1c3ccccc3SC21 (centres undefined)	5µM*	nt	10%[20.6 µM]	nt	i
Cc1c(C(=O)OCCOc2ccccc2)[nH]c2c1C(=O)CCC2	10µM*	-13%	-4%	-3%	?
N#Cc1c(-c2ccccc2)no[n+]1[O-]	1%	6%	?	3%	nt
Cc1nn(-c2ccccn2)c2nc(-c3cccs3)cc(C(=O)N3CCOCC3)c12	-43%	-1%	-3%	-1%	7.1*
